Results reported in PubChem BioAssay (NCATS).
A number with no mark means an inactive call. Records with an inconclusive call do not appear. Where a call stands in place of a potency, no number is given. Active and inactive are the calls of the source. Unless noted, calls come from the whole dose curve; as a rule, active = well fitted curve in the direction sought with a large enough effect; inconclusive = small, poorly fitted or top-dose-only effect, or another doubt; inactive = no such curve, though single readings can be large; an effect the other way counts as inactive or inconclusive.

What was measured:
[1] = target: Lysosomal acid glucosylceramidase (Homo sapiens) (UniProt P04062); assay: Glucocerebrosidase-p2 (AID 348; in the data active = potency below about 10 µM; note: potency is the fitted concentration of half-maximal effect); settings: purified GBA, blue fluorogenic substrate, 40 min
Lysosomal acid glucosylceramidase (Homo sapiens), sequence (P04062 whole entry, looked up): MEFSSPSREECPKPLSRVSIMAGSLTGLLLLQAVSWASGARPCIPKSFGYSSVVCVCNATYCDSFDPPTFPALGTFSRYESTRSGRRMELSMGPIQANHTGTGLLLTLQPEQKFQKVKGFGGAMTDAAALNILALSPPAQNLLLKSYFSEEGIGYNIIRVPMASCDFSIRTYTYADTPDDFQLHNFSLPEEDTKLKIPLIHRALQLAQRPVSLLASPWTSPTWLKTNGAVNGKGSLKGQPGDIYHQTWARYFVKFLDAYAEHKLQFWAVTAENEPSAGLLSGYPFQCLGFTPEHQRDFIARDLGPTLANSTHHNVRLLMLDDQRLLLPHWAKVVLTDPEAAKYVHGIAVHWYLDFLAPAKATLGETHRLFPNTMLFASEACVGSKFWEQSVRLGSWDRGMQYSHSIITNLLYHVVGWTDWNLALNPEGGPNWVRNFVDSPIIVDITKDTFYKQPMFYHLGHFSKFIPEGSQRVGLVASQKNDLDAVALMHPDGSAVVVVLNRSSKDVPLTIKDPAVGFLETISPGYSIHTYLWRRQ
In short: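 Compounds titrated from 0.6 nM upwards against 0.2 nM enzyme in pH 5.9 citric acid/KH2PO4, taurocholate, tween-20; blue fluorogenic substrate 80 uM, 40 min room temperature, stopped and read Ex 365/Em 440 for AC50.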

[2] = AP1 Signaling Pathway (AID 357; active = well fitted curve in either direction with a large enough effect, not every such curve was filed as active;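 note: ME-180 reporter cells stimulated with EGF at its EC50 level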); settings: ME-180 AP-1-bla reporter, EGF-induced, beta-lactamase ratio, 5 h; at 7.69 µM (top of the series) unless noted
In short: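 Titration-series screen for positive or negative modulators of EC50 EGF-induced signaling in ME-180 cells carrying an AP-1-driven beta-lactamase reporter. After 5 hours at 37 degrees Celsius, CCF4 460nm/530nm emission ratio gave %Activity; AC50 values derived.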

[3] = target: Cytochrome P450 1A2 (Homo sapiens) (UniProt P05177); assay: p450-cyp1a2 (AID 410; calls by dose curve)
Cytochrome P450 1A2 (Homo sapiens), sequence (P05177 whole entry, looked up): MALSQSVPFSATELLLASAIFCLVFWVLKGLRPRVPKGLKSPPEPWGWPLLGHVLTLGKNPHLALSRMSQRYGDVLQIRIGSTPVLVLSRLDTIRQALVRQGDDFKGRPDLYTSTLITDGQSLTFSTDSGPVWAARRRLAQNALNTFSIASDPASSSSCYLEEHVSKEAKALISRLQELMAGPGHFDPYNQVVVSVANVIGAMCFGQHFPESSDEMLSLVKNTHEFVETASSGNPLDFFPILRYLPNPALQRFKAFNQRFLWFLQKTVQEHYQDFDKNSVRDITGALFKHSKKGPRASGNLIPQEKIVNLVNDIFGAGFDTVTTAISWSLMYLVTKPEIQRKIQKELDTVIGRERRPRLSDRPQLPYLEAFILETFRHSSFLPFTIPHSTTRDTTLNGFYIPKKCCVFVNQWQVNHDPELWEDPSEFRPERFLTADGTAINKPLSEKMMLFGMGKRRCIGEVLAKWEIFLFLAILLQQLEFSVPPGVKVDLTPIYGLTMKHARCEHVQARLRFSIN
In short: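 Inhibition was calculated relative to 57 uM furafylline (full inhibition). The reaction used human CYP1A2 at 20nM with Luciferin-ME at its Km, 100uM, driven by an NADPH-regenerating system for 60 min at room temperature.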

[4] = NFAT Signaling Pathway (AID 444; active = well fitted curve in either direction with a large enough effect, not every such curve was filed as active;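 note: carbachol stimulus at about its EC50 of 1 µM final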); settings: Jurkat NFAT-bla M1, carbachol, beta-lactamase ratio, 5 h; at 7.69 µM (top of the series) unless noted
In short: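 Jurkat cells carrying an NFAT-driven β-lactamase reporter and co-transfected muscarinic M1 receptor were treated with compound plus carbachol (1 uM final, an EC50 level) for 5 h at 37 °C. CCF4 loading followed for 1 h at RT; 460/530 nm ratio gave %activity.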

[5] = Stat Signaling Pathway (AID 446; active = well fitted curve in either direction with a large enough effect, not every such curve was filed as active;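 note: ME-180 cervical cancer cells given 40 pM IL-6 alongside compound; SIE-controlled beta-lactamase reporter measured as 460/530 nm FRET emission ratio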); settings: ME-180 SIE beta-lactamase reporter, IL-6 stimulated, 5 h; at 7.69 µM (top of the series) unless noted
In short: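 Screening format detects activators and inhibitors alike: ME-180 SIE-bla cells stimulated at 40 pM IL-6 for 5 hrs with compound, then dual-emission beta-lactamase read at 405 nm excitation.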

[6] = target: Glucocorticoid receptor (Homo sapiens) (UniProt P04150); assay: GR-GFP Redistribution (AID 450;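 active = compounds whose dose series gives a full or clear partial fitted curve of increased nuclear translocation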; note: potency is the fitted concentration of half-maximal effect); settings: U2OS GR-GFP nuclear translocation, laser cytometry, 2 h
Glucocorticoid receptor (Homo sapiens), sequence (P04150 whole entry, looked up, the tested form may be a part): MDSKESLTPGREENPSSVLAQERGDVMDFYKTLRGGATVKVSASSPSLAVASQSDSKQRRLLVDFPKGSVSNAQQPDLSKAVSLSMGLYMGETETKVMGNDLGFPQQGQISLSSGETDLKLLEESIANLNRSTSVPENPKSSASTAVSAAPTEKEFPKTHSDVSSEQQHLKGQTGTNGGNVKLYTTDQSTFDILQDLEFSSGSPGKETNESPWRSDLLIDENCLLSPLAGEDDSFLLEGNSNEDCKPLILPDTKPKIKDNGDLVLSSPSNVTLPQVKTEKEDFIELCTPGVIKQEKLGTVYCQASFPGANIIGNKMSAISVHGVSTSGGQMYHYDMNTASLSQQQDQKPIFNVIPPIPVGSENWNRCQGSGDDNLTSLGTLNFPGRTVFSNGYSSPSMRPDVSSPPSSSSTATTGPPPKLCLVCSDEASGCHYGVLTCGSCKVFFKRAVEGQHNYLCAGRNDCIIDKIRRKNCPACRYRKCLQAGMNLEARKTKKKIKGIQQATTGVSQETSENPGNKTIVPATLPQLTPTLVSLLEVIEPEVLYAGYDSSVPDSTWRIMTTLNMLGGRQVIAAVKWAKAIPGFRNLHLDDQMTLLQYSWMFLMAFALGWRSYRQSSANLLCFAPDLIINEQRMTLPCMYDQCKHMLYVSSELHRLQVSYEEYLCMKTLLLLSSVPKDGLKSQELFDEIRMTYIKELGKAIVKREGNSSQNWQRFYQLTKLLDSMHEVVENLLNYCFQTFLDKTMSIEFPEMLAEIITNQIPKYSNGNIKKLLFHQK

[7] = target: Glucocorticoid receptor (Homo sapiens) (UniProt P04150); assay: GR-EFC Redistribution (AID 451; calls by dose curve; note: potency is the fitted concentration of half-maximal effect); settings: CHO-K1 GR-EFC translocation, beta-gal luminescence, 2 h
In short: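 CHO-K1 cells stably expressing nuclear-localized β-gal enzyme acceptor and GR fused C-terminally to the enzyme donor fragment; ligand-driven nuclear translocation restores β-gal by complementation. Compounds titrated up to 46 uM final, 2 h at 37 °C; luminescence read.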

[8] = target: Mitogen-activated protein kinase 10 (Mus musculus) (UniProt Q61831); assay: JNK3 AlphaScreen Assay (AID 530; active = well fitted curve in either direction with a large enough effect, not every such curve was filed as active;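 note: kinase came from lysate of stimulated human HepG2 cells; signal reports phosphorylation of biotinylated GST-cJun 1-79 at Ser73 with 10 µM ATP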)
In short: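 JNK3 came from HepG2 lysates pre-activated with IL-1beta and TNF-alpha and phosphorylated biotinylated GST-cJun (1-79) at 10 uM ATP, pH 7.6, room temperature. Compounds were titrated. AlphaScreen signal used anti-phospho-cJun (Ser73) antibody.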

[9] = target: 3',5'-cyclic-AMP phosphodiesterase 4B (Homo sapiens) (UniProt Q07343); assay: qHTS Assay for Inhibitors of PDE-IV (AID 607; active = well fitted activation curve with a large enough effect in the main read-out, with a control signal flat, not every such curve was filed as active)
3',5'-cyclic-AMP phosphodiesterase 4B (Homo sapiens), sequence (Q07343 whole entry, looked up): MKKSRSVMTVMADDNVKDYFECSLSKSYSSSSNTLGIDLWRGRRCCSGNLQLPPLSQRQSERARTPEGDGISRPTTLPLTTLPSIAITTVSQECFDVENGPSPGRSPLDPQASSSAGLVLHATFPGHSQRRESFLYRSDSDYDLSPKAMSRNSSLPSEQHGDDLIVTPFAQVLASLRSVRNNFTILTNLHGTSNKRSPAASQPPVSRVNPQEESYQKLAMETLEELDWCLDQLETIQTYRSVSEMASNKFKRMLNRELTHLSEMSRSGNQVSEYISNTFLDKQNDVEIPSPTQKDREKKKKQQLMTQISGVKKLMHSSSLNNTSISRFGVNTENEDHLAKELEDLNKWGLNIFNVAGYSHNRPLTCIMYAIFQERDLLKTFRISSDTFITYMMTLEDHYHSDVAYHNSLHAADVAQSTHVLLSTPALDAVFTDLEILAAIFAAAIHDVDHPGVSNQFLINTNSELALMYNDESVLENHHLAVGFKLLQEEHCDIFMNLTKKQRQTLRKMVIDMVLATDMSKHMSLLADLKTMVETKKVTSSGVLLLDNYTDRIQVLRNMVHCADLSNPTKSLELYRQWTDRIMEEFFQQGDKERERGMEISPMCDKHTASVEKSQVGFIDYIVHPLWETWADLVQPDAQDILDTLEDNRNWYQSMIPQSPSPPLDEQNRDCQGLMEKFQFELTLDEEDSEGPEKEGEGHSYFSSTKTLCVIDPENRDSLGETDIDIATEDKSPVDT
In short: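 The readout is membrane depolarisation from a cAMP-sensing CNG channel, detected with a potential dye at ex 535/em 590. Cells were HEK293-derived (endogenous PDE-IV) at 1000 cells/well, titrated up to 22.9 uM final.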

[10] = target: Tyrosyl-DNA phosphodiesterase 1 (Homo sapiens) (UniProt Q9NUW8); assay: Confirmation Assay for Inhibitors of Tyrosyl-DNA Phosphodiesterase (TDP1) (AID 489007); settings: recombinant human TDP1 enzymatic activity, dose-response; note: potency is the fitted concentration of half-maximal effect; nearly all actives have a fitted effect of over 40% in size
Tyrosyl-DNA phosphodiesterase 1 (Homo sapiens), sequence (Q9NUW8 whole entry, looked up): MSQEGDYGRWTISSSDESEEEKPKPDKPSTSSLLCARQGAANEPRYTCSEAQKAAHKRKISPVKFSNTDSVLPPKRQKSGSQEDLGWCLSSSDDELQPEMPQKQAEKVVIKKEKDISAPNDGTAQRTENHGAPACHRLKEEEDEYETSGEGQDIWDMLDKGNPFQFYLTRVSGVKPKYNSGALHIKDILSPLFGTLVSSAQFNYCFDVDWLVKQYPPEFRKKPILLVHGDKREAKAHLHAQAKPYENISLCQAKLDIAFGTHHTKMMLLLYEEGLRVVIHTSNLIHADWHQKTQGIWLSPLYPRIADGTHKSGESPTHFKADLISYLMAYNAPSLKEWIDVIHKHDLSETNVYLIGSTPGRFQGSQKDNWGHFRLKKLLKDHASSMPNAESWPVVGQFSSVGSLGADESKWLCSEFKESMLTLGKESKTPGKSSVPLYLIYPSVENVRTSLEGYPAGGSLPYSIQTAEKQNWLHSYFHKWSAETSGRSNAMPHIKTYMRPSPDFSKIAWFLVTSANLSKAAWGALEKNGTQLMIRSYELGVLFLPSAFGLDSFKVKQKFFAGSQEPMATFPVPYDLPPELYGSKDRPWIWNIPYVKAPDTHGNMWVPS
In short: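 Confirmation of primary-screen follow-ups in a qHTS format. Substrate cleavage by Tdp1 (1 nM) of a 3'-phosphotyrosine-FITC, 5'-biotin oligo (15 nM) was monitored as decreased AlphaScreen signal after a 5 min room-temperature reaction.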

[11] = S16 Schwann cell viability assay (CellTiter-Glo assay) (AID 624031);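 note: cellular ATP luminescence as a viability measure; nearly all actives have a fitted effect of over 70% in size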
In short: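 This viability control uses native rat S16 Schwann cells grown in DMEM plus 10% FBS. After a 24 h compound treatment at 37 °C, CellTiter-Glo luminescence reports ATP content, scaled against DMSO-treated and cell-free wells.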

[12] = S16 Schwann cell PMP22 intronic element firefly luciferase assay (AID 624032); note: nearly all actives have a fitted effect of over 30% in size
In short: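 Rat S16 Schwann cells stably carrying a PMP22 intronic element-driven Fluc reporter were seeded overnight, then exposed to compounds for 24 h at 37 °C. Luminescence was normalized to PTC124 (positive control) and DMSO (0% activity).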

[13] = S16 Schwann cell PMP22 intronic element beta-lactamase assay (AID 624044; calls by dose curve; note: nearly all actives have a fitted effect of over 15% in size)
In short: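 Rat S16 Schwann cells with beta-Lac driven by a PMP22 intronic element, compound-treated 24 h at 37 °C. LiveBLAzer FRET B/G read: 460 nm normalized to potassium clavulanate vs DMSO; 535 nm FRET as viability; concentration-effect curves classified.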

[14] = qHTS profiling for inhibitors of Plasmodium falciparum proliferation (AID 504749); note: nearly all actives have a fitted effect of over 60% in size; settings: P. falciparum in erythrocytes, SYBR Green DNA, 72 h, at 28.7 µM (top of the series)
In short: (§1)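 P. falciparum-infected erythrocytes (0.3% parasitemia, 2.5% hematocrit final) were exposed to compounds for 72 h at 37 C in 5% CO2, then lysed with SYBR Green buffer overnight at room temperature; parasite DNA fluorescence was normalized to artemisinin and DMSO controls.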

3D7 = assay: as above; settings: P. falciparum in erythrocytes, SYBR Green DNA, 72 h; series mostly up to 28.7 µM
In short: as §1

7G8 = assay: as above; settings: P. falciparum in erythrocytes, SYBR Green DNA, 72 h; series mostly up to 28.7 µM
In short: as §1

AA1029 = assay: as above; settings: P. falciparum in erythrocytes, SYBR Green DNA, 72 h; series mostly up to 28.7 µM
In short: as §1

For CN(C)[C@H]1C(=O)C(C(=O)NCN2CCCC2)=C(O)[C@]2(O)C(=O)C3=C(O)c4c(O)cccc4[C@](C)(O)[C@H]3C[C@H]12, the Potency [1] was greater than 11.4 µM, the activity change, negative = inhibition [2] was -4.67% and the Potency [3] was “inactive”. The activity change, negative = inhibition [4] was 6.5%, the activity, negative = inhibition [5] was -11.7% and the Potency [6] was greater than 46 µM. The Potency [7] was greater than 9.22 µM, the Potency [8] was “inactive” and the Potency [9] was “inactive”. The Potency [10] was 0.0794 µM (active), the Potency [11] was “inactive” and the Potency [12] was “inactive”. For the same compound, the outcome [13] was “inactive”, the activity, negative = inhibition ([14]; parasite line A) was 9.1% and the activity, negative = inhibition ([14]; parasite line B) was 1.72%. The Potency (3D7) was “inactive”, the Potency (7G8) was “inactive” and the Potency (AA1029) was “inactive”.
